Columns and labels:
Experiment in all cases: PBM binding z-score (relative to random genomic background probes); higher = stronger binding; sequences stand for … in GC…GCGATTGACAGCGTAGAATGAAGG
[1] = system: PPARg:RXRa IVT, anti-PPARg (NR concentration 270 nM, RXRa partner concentration 90 nM)
In short: (§1)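 Ligand-free nuclear receptor dimers were applied to custom Agilent 4×180K protein-binding microarrays whose double-stranded probes carried direct-repeat seeds, single-nucleotide variants, half-site ablations and random human genomic background sequences in 34-nt variable regions. Incubation lasted 1 h. Binding z-scores were computed against the random background probes from regression-normalized fluorescence.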

[2] = system: PPARg DBDmut:RXRa IVT, anti-PPARg (DBD mutation: PPARg1 K132A/R137A, NR concentration 270 nM, RXRa partner concentration 90 nM)
In short: as §1

[3] = system: PPARg DBDmut IVT, anti-PPARg (DBD mutation: PPARg1 K132A/R137A, NR concentration 270 nM)
In short: as §1

[4] = system: PPARg homodimer (NR concentration 180 nM)
In short: as §1

[5] = system: PXR homodimer (NR concentration 270 nM)
In short: as §1

[6] = system: RARa homodimer (NR concentration 270 nM)
In short: as §1

[7] = system: RARb:RXRa (NR concentration 270 nM, RXRa partner concentration 90 nM)
In short: as §1

[8] = system: RARb homodimer (NR concentration 270 nM)
In short: as §1

[9] = system: RARa:RXR (NR concentration 270 nM, RXRa partner concentration 90 nM)
In short: as §1

[10] = system: PXR:RXRa (NR concentration 270 nM, RXRa partner concentration 90 nM)
In short: as §1

| Sequence | PBM binding z-score [1] | PBM binding z-score [2] | PBM binding z-score [3] | PBM binding z-score [4] | PBM binding z-score [5] | PBM binding z-score [6] | PBM binding z-score [7] | PBM binding z-score [8] | PBM binding z-score [9] | PBM binding z-score [10] |
| --- | --- | --- | --- | --- | --- | --- | --- | --- | --- | --- |
| CAAACTAGGTCAAGAGGTCAAAGTTCGCTTCCCG | 8.83 | 3.82 | 5.91 | 10.9 | 5.01 | 4.53 | 5.51 | 5.71 | – | – |
| CAAACGAGGTCAAGGTCAAAGTCGGTTTGTGCCA | 7.3 | 3.16 | 1.96 | 4.15 | 4.12 | 2.66 | – | 5.54 | – | – |
| CCTTAGGGGTCACTCCAGGTTATAGCATCGGAGT | 5.37 | 2.85 | 0.901 | 3.42 | 0.789 | 1.3 | 5.36 | 4.71 | – | – |
| AATACAGGGTCATCGTAGGTCAGAGTACGCACAG | 5.07 | 3.45 | 1.68 | 3.34 | 1.57 | 1.7 | 4.69 | 4.58 | 6.33 | – |
| CGTCAAAGTTCAACTAAGGTCACGTAAAGCACGC | 3.7 | 0.74 | 1.77 | 6.25 | 12.2 | 3.25 | – | 6.11 | – | – |
| ACTCGGAGGTCAAAGGTCAGAGCTACGCCAGTGA | 6.2 | 2.13 | 2.31 | 6.27 | 1.87 | 3.86 | – | 5.48 | – | – |
| CGTCAAAGTTCAACTAAGGTTACGTAAAGCACGC | 2.44 | 1.54 | 1.43 | 3.83 | 8.22 | 1.91 | 5.44 | 5.67 | 5.27 | – |
| CGTCAAAGGTCAACTAAGGTAACGTAAAGCACGC | 5.93 | 1.03 | 0.957 | 4.87 | 1.59 | 3.77 | – | 5.33 | 6.58 | – |
| ATATGTAGGTTAGGGGTCATTCAGGTTGGTTCGC | 7.13 | 1.75 | 2 | 5.22 | 6.76 | 2.76 | 3.82 | 4.47 | – | – |
| CGTCCAAGGTCATAGAGGTCAGTGAATGCCGAGT | 4.48 | 0.246 | 1.44 | 7.41 | 13.8 | 3.94 | 5.39 | 5.34 | – | – |
| AATACGGGGTCATCGTAGGCCAGAGTACGCACAG | 5.98 | 1.67 | 2.1 | 3.3 | 1.94 | 1.73 | 5.09 | 4.48 | – | – |
| CAAACAAGGTCAAAGGTCAAAGTCGAGCCAACCA | 7.85 | 4.28 | 4.16 | 7.37 | 4.12 | 6.18 | – | 5.66 | – | – |
| CTACCAAGGTCAACAAGGTCGTTGATTACTATTC | 4.74 | 1.26 | 1.4 | 4.44 | 12.6 | 3.35 | – | 5.25 | 6.63 | – |
| AGTCAAAGTTCATCTAGGTCACGTAAGATATGCT | 6.09 | 1.86 | 2.18 | 4.77 | 13.9 | 2.4 | – | 5.12 | 6.05 | – |
| ATATGTAGGTTAACTGGGGTCATTCAGACTAGGC | 7.34 | 1.81 | 2.42 | 1.95 | 5.25 | 1.61 | 3.55 | 4.28 | 5.93 | – |
| ATATGTAGGTCAAGGGTCATTCAGGTTGGTTCGC | 9.34 | 5.02 | 3.68 | 4.44 | 2.53 | 1.72 | 5.35 | 5.1 | – | – |
| ATATGTAGGTTATCTGGGGTCATTCAGACTAGGC | 6.58 | 2.87 | 2.04 | 3.42 | 6.37 | 1.76 | 3.16 | 3.97 | 5.95 | – |
| AGAACGAGGTCACGCTGAGTTGATAGCAGAGTAG | 7.41 | 3.83 | 1.29 | 4.17 | 2.35 | 1.26 | – | 4.38 | 6.71 | – |
| CGAACGAGGTCAAAGGACAGTGAAAGGCGACGTA | 6.29 | – | 3.98 | 6.42 | 1.74 | 0.557 | 5.01 | 3.88 | 5.86 | 5.26 |
